{
  "source": "PubChem BioAssay (Tox21)",
  "note": "Inconclusive results are not listed. A number with no mark means an inactive call. The source made the active and inactive calls. Calls come from the whole dose curve. % is set by controls: 0 for no effect and ±100 for the full control effect; potency is the fitted concentration of half-maximal effect.",
  "data": [
    {"biological_target": "Progesterone receptor (Homo sapiens) (UniProt P06401)", "sequence (P06401 whole entry, looked up)": "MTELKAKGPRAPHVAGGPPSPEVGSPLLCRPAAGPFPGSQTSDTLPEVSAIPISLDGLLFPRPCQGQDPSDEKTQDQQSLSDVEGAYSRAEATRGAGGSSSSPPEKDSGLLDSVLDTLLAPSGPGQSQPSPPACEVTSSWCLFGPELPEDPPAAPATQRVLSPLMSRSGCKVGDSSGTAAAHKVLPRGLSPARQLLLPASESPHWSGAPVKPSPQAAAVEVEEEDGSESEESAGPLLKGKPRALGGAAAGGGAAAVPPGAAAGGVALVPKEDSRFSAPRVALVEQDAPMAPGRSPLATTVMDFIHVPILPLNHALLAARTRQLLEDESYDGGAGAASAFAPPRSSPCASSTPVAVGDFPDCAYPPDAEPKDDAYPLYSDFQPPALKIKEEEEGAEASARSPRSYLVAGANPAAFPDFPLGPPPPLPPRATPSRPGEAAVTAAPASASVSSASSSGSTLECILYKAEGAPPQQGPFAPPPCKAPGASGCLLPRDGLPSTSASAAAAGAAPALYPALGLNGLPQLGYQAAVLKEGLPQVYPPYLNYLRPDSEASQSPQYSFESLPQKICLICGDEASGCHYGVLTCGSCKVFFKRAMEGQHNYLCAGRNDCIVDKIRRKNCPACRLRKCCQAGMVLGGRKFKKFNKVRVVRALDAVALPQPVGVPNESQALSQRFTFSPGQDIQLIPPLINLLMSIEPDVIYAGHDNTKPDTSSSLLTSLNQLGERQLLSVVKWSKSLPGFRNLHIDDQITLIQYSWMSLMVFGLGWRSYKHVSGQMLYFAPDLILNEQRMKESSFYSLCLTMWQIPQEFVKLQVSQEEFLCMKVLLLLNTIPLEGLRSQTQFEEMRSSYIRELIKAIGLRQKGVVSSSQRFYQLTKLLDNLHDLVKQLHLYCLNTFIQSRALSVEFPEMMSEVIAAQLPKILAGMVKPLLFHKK", "experiment": "qHTS assay to identify small molecule agonists of the progesterone receptor (PR) signaling pathway (AID 1346784); note: nearly all actives have a fitted effect of over 30% in size", "conditions": "PR-UAS-bla HEK293T, beta-lactamase FRET ratio, 16 h; series mostly up to 92.4 µM; activation: at the top concentration", "text": "U.S. Tox21 Program National Center for Advancing Translational Sciences [NCATS] NIH Chemical Genomics Center [NCGC] U.S. Environmental Protection Agency [EPA] National Institutes of Environmental Health Sciences [NIEHS] National Toxicology Program [NTP] U.S. Food and Drug Administration [FDA] […] Endocrine disrupting chemicals (EDCs) and their interactions with steroid hormone receptors like PR causes disruption of normal endocrine function. To identify the compounds that activate PR signaling, a PR-UAS-bla GripTite cell line i.e. PR-UAS-bla HEK 293T (Invitrogen, Carlsbad, CA, USA) containing a beta-lactamase reporter gene under the control of an Upstream Activator Sequence (UAS) was used to screen Tox21 10K compound library.\nTox21 Assay Protocol Summary: PR-UAS-bla HEK 293T cells were dispensed at 3,000 cells/5 uL of assay medium containing 2% charcoal stripped FBS per well into black wall/clear-bottom 1536-well plates using a Multidrop Combi (ThermoFisher Scientific, Waltham, MA) dispenser. After the assay plates were incubated at a 37C and 5% CO2 for 6hr, 23 nL of compounds dissolved in DMSO, positive controls or DMSO only was transferred to the assay plate by a Pintool station (Kalypsys, San Diego, CA). The plates were incubated at 37C and 5% CO2 for 16hr. Then 1 uL of LiveBLAzer B/G FRET substrate was added using a BioRAPTR FRD (Flying Reagent Dispenser, Aurora Discovery, San Diego, CA). After the plates were incubated at room temperature for 2 hours, fluorescence intensity was measured by an Envision plate reader (PerkinElmer, Shelton, CT).", "values": [
      {"smiles": "CC(C)=CCNc1ncnc2c1ncn2[C@@H]1O[C@H](CO)[C@@H](O)[C@H]1O", "activation": "1.86% [at 42.5 µM]"},
      {"smiles": "Cc1c2ccccc2c(C)c2c1ccc1ccccc12", "activation": "12.5%"},
      {"smiles": "CN(C)Cc1cc(C(C)(C)C)c(O)c(C(C)(C)C)c1", "activation": "2.82%"},
      {"smiles": "C=CC(=O)Nc1cc2c(Nc3ccc(F)c(Cl)c3)ncnc2cc1OCCCN1CCOCC1", "activation": "-2.28% [at 42.5 µM]"},
      {"smiles": "CCC(C)(CCC(C)C)C(=O)[O][Sn]([CH3])([CH3])[O]C(=O)C(C)(CC)CCC(C)C", "note": "(stereo not given)", "activation": "7.48%"},
      {"smiles": "CN1CCN2c3ccccc3Cc3ccccc3C2C1", "note": "(stereo not given)", "activation": "0.344% [at 42.5 µM]"},
      {"smiles": "CC(C)(C)NSc1nc2ccccc2s1", "activation": "4.38%"},
      {"smiles": "Cc1cc(-c2ccc(N=Nc3cc(S(=O)(=O)O)c4ccccc4c3N)c(C)c2)ccc1N=Nc1cc(S(=O)(=O)O)c2ccccc2c1N", "activation": "0.761%"},
      {"smiles": "CCC(COC(=O)CCS)(COC(=O)CCS)COC(=O)CCS", "activation": "-0.0613%"},
      {"smiles": "COC(C)=O", "activation": "-0.236%"},
      {"smiles": "CC(C)OC(=O)C(O)(CC(=O)O)CC(=O)O", "activation": "-0.128%"},
      {"smiles": "Fc1ccc(C(c2ccc(F)cc2)N2CCNCC2)cc1", "activation": "-3.16% [at 42.5 µM]"},
      {"smiles": "CCCCCCCCCCOC(=O)c1ccccc1C(=O)OCCCCCCCC", "activation": "0.104%"},
      {"smiles": "O=C(O)c1cccc(C(F)(F)F)c1", "activation": "-0.283%"},
      {"smiles": "O=[N+]([O-])c1ccc(F)c(Cl)c1", "Potency": "1.09 µM (active)"},
      {"smiles": "CCC(CC)C(C)CCOC(C)=O", "note": "(stereo not given)", "activation": "0.436%"},
      {"smiles": "O=c1[nH]c(=O)n([C@H]2C[C@H](O)[C@@H](CO)O2)cc1F", "activation": "-2.78% [at 42.5 µM]"},
      {"smiles": "O=C(O)CCN(C1(C(=O)NO)CCCC1)S(=O)(=O)c1ccc(Oc2ccc(F)cc2)cc1", "activation": "-4%"},
      {"smiles": "C/C=C/C=C/COC(=O)C(C)C", "activation": "4.92%"},
      {"smiles": "CCOC(=O)NNc1ccc(N(CC)CC(C)O)nn1", "note": "(stereo not given)", "activation": "-1.05% [at 42.5 µM]"},
      {"smiles": "Cc1cc(C)c(/C=C2\\C(=O)Nc3ccccc32)[nH]1", "activation": "-16.3% [at 42.5 µM]"},
      {"smiles": "S=C([S-])NCCNC(=S)[S-].S=C([S-])NCCNC(=S)[S-].[Mn+2].[Zn+2]", "activation": "10.9% [at 42.5 µM]"},
      {"smiles": "Cc1cccc(C(=O)O)c1O", "activation": "-2.5% [at 42.5 µM]"},
      {"smiles": "Sc1nc2ccccc2s1", "activation": "2%"},
      {"smiles": "OCC(F)(F)F", "activation": "2.98%"},
      {"smiles": "CC(=O)c1ccc(C(C)=O)cc1", "activation": "-3.53%"},
      {"smiles": "C=CCCC(=O)/C=C/C1C(C)=CCCC1(C)C", "note": "(stereo not given)", "activation": "1.71%"},
      {"smiles": "OC1CCCc2ccccc21", "note": "(stereo not given)", "activation": "-2.93%"},
      {"smiles": "COC(=O)c1ccccc1OC", "activation": "0.321%"},
      {"smiles": "CC1(C)CC(O)CC(C)(C)N1", "activation": "0.929%"},
      {"smiles": "CC(C)(C)CC(C)(C)c1ccc(Nc2ccc(C(C)(C)CC(C)(C)C)cc2)cc1", "activation": "-0.254% [at 8.39 µM]"},
      {"smiles": "CNc1ccc([N+](=O)[O-])cc1", "activation": "0.0785%"},
      {"smiles": "CCCCCC/C=C\\CCCCCCCC(=O)O", "activation": "0.912%"},
      {"smiles": "CC(C)Cn1cnc2c(N)nc3ccccc3c21", "activation": "1.05% [at 19 µM]"},
      {"smiles": "C=CCn1c(=O)n(CC=C)c(=O)n(CC=C)c1=O", "activation": "-1.06%"},
      {"smiles": "Cc1ccc(-c2ccccc2)cc1", "activation": "-3.1%"},
      {"smiles": "O=C1CCCCCCCCCCCCCCCO1", "activation": "-2.65%"},
      {"smiles": "COCCOc1cc2cc(C(=O)NC3CCN(C(C)C)CC3)n(CC(=O)Nc3ccc(Cl)cn3)c2cn1", "activation": "1.74%"},
      {"smiles": "NC(=S)NC(N)=S", "activation": "-0.023%"},
      {"smiles": "O=C(O)O", "Potency": "0.373 µM (active)"}
    ]}
  ]
}
